Assay results: PubChem BioAssay AID1159580 (chemical genetic matrix, 2015)
Out of some 5,500 compounds screened, about 2,000 (36%) were called active. Inconclusive results (about 18%) are left out. Rule as the data show it: active = normalized growth mostly below about 0.91 (no sharp cut-off); inconclusive = no clear call, values can overlap the other calls; inactive = mostly above about 0.92. The list shows a part of the results.

Experiment: chemical genetic growth profiling, strain panel (AID 1159580);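 also: tested at 20 µM; growth read once vehicle control cultures reached saturation at 30 °C; 1 = growth at the plate median or of vehicle wells; lower values mean less growth of the strain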
Conditions: growth OD

Measured: normalized growth

CCCCCCc1ccc(O)cc1O
active: S. cerevisiae deletion strains, locus YJR066W, strain TOR1, stronger effect = lower value 0.813 | S. cerevisiae deletion strains, locus YKL009W, strain mrt4, stronger effect = lower value 0.868 | S. cerevisiae deletion strains, locus YKL160W, strain elf1, stronger effect = lower value 0.901 | S. cerevisiae deletion strains, locus YKR001C, strain vps1, stronger effect = lower value 0.325 | S. cerevisiae deletion strains, locus YLL026W, stronger effect = lower value 0.915 | S. cerevisiae deletion strains, locus YLR027C, strain aat2, stronger effect = lower value 0.855 | S. cerevisiae deletion strains, locus YLR039C, strain RIC1, stronger effect = lower value 0.291 | S. cerevisiae deletion strains, locus YLR113W, strain HOG1, stronger effect = lower value 0.744 | S. cerevisiae deletion strains, locus YLR221C, strain rsa3, stronger effect = lower value 0.824 | S. cerevisiae deletion strains, locus YLR258W, strain gsy2, stronger effect = lower value 0.891 | S. cerevisiae deletion strains, locus YLR262C, strain YPT6 (second series), stronger effect = lower value 0.582 | S. cerevisiae deletion strains, locus YLR262C, strain YPT6, stronger effect = lower value 0.449 | S. cerevisiae deletion strains, locus YLR320W, strain mms22, stronger effect = lower value 0.74 | S. cerevisiae deletion strains, locus YLR330W, strain CHS5, stronger effect = lower value 0.872 | S. cerevisiae deletion strains, locus YLR371W, strain rom2, stronger effect = lower value 0.622 | S. cerevisiae deletion strains, locus YLR418C, strain cdc73, stronger effect = lower value 0.767 | S. cerevisiae deletion strains, locus YML032C, strain rad52, stronger effect = lower value 0.784 | S. cerevisiae deletion strains, locus YML120C, strain ndi1, stronger effect = lower value 0.836 | S. cerevisiae deletion strains, locus YMR058W, strain fet3, stronger effect = lower value 0.881 | S. cerevisiae deletion strains, locus YMR078C, strain ctf18, stronger effect = lower value 0.912 | S. cerevisiae deletion strains, locus YMR205C, strain PFK2, stronger effect = lower value 0.749 | S. cerevisiae deletion strains, locus YMR223W, strain ubp8, stronger effect = lower value 0.801 | S. cerevisiae deletion strains, locus YMR307W, strain GAS1, stronger effect = lower value 0.563 | S. cerevisiae deletion strains, locus YNL067W, strain RPL9B, stronger effect = lower value 0.779 | S. cerevisiae deletion strains, locus YNL071W, strain lat1, stronger effect = lower value 0.64 | S. cerevisiae deletion strains, locus YNL183C, strain NPR1, stronger effect = lower value 0.813 | S. cerevisiae deletion strains, locus YNL233W, strain BNI4, stronger effect = lower value 0.858 | S. cerevisiae deletion strains, locus YNL248C, strain rpa49, stronger effect = lower value 0.84 | S. cerevisiae deletion strains, locus YNL298W, strain CLA4, stronger effect = lower value 0.831 | S. cerevisiae deletion strains, locus YNL307C, strain MCK1, stronger effect = lower value 0.322 | S. cerevisiae deletion strains, locus YNR052C, strain pop2, stronger effect = lower value 0.77 | S. cerevisiae deletion strains, locus YOL147C, strain pex11, stronger effect = lower value 0.803 | S. cerevisiae deletion strains, locus YOR001W, strain rrp6, stronger effect = lower value 0.876 | S. cerevisiae deletion strains, locus YOR106W, strain vam3, stronger effect = lower value 0.837 | S. cerevisiae deletion strains, locus YOR144C, strain elg1, stronger effect = lower value 0.861 | S. cerevisiae deletion strains, locus YOR184W, strain ser1, stronger effect = lower value 0.685 | S. cerevisiae deletion strains, locus YOR231W, strain MKK1, stronger effect = lower value 0.801 | S. cerevisiae deletion strains, locus YOR270C, strain vph1, stronger effect = lower value 0.73 | S. cerevisiae deletion strains, locus YOR290C, strain snf2, stronger effect = lower value 0.819 | S. cerevisiae deletion strains, locus YPL051W, strain arl3, stronger effect = lower value 0.705 | S. cerevisiae deletion strains, locus YPL078C, strain atp4, stronger effect = lower value 0.891 | S. cerevisiae deletion strains, locus YPL240C, strain hsp82, stronger effect = lower value 0.924 | S. cerevisiae deletion strains, locus YPL256C, strain CLN2, stronger effect = lower value 0.782 | S. cerevisiae deletion strains, locus YPR163C, strain tif3, stronger effect = lower value 0.906 | S. cerevisiae deletion strains, locus YPR167C, strain met16, stronger effect = lower value 0.868 | S. cerevisiae deletion strains, strain wtn01, stronger effect = lower value 0.768
inactive: S. cerevisiae deletion strains, locus YJL187C, strain SWE1, stronger effect = lower value 0.952 | S. cerevisiae deletion strains, locus YJR043C, strain POL32, stronger effect = lower value 0.876 | S. cerevisiae deletion strains, locus YKL068W, stronger effect = lower value 0.967 | S. cerevisiae deletion strains, locus YKL085W, strain MDH1 (second series), stronger effect = lower value 0.954 | S. cerevisiae deletion strains, locus YKL085W, strain MDH1, stronger effect = lower value 0.954 | S. cerevisiae deletion strains, locus YKL190W, strain CNB1, stronger effect = lower value 0.944 | S. cerevisiae deletion strains, locus YKR026C, strain gcn3, stronger effect = lower value 0.972 | S. cerevisiae deletion strains, locus YKR091W, strain srl3, stronger effect = lower value 0.973 | S. cerevisiae deletion strains, locus YLL001W, strain dnm1, stronger effect = lower value 0.935 | S. cerevisiae deletion strains, locus YLL041C, strain sdh2, stronger effect = lower value 0.973 | S. cerevisiae deletion strains, locus YLR058C, strain SHM2, stronger effect = lower value 0.915 | S. cerevisiae deletion strains, locus YLR102C, strain apc9, stronger effect = lower value 0.955 | S. cerevisiae deletion strains, locus YLR268W, strain sec22, stronger effect = lower value 0.913 | S. cerevisiae deletion strains, locus YLR342W, strain FKS1 (second series), stronger effect = lower value 0.87 | S. cerevisiae deletion strains, locus YLR342W, strain FKS1, stronger effect = lower value 0.973 | S. cerevisiae deletion strains, locus YLR357W, strain rsc2, stronger effect = lower value 1.07 | S. cerevisiae deletion strains, locus YLR370C, strain arc18, stronger effect = lower value 0.925 | S. cerevisiae deletion strains, locus YLR384C, strain iki3, stronger effect = lower value 0.997 | S. cerevisiae deletion strains, locus YML016C, strain PPZ1, stronger effect = lower value 0.947 | S. cerevisiae deletion strains, locus YML124C, strain tub3, stronger effect = lower value 0.934 | S. cerevisiae deletion strains, locus YMR125W, strain sto1, stronger effect = lower value 1.04 | S. cerevisiae deletion strains, locus YMR129W, stronger effect = lower value 0.976 | S. cerevisiae deletion strains, locus YMR231W, strain pep5, stronger effect = lower value 0.999 | S. cerevisiae deletion strains, locus YNL209W, strain ssb2, stronger effect = lower value 0.972 | S. cerevisiae deletion strains, locus YNL250W, strain rad50, stronger effect = lower value 0.986 | S. cerevisiae deletion strains, locus YNL271C, strain bni1, stronger effect = lower value 0.952 | S. cerevisiae deletion strains, locus YNL322C, strain KRE1 (second series), stronger effect = lower value 0.927 | S. cerevisiae deletion strains, locus YNR049C, strain mso1, stronger effect = lower value 0.978 | S. cerevisiae deletion strains, locus YOL012C, strain htz1 1.21 | S. cerevisiae deletion strains, locus YOR061W, strain CKA2, stronger effect = lower value 0.962 | S. cerevisiae deletion strains, locus YOR069W, strain VPS5, stronger effect = lower value 0.97 | S. cerevisiae deletion strains, locus YOR070C, strain gyp1, stronger effect = lower value 0.95 | S. cerevisiae deletion strains, locus YOR080W, strain dia2, stronger effect = lower value 0.969 | S. cerevisiae deletion strains, locus YOR083W, strain WHI5, stronger effect = lower value 0.908 | S. cerevisiae deletion strains, locus YOR136W, strain idh2, stronger effect = lower value 0.928 | S. cerevisiae deletion strains, locus YOR265W, strain rbl2, stronger effect = lower value 0.957 | S. cerevisiae deletion strains, locus YOR316C, strain cot1, stronger effect = lower value 0.956 | S. cerevisiae deletion strains, locus YPL106C, strain sse1, stronger effect = lower value 1.05 | S. cerevisiae deletion strains, locus YPL241C, strain CIN2, stronger effect = lower value 0.953 | S. cerevisiae deletion strains, locus YPR119W, strain clb2, stronger effect = lower value 0.956 | S. cerevisiae deletion strains, locus YPR141C, strain kar3, stronger effect = lower value 0.963 | S. cerevisiae strains, strain wild type, stronger effect = lower value 0.926
